This is a sample that favours compounds with a hit; in the whole collection about 19% have one here.
TGFb inhibitor – TGF-b pathway inhibition; HepG2 CAGA-GFP TGF-b/SMAD3 reporter, GFP fluorescence, 18 h; TGF-beta stimulated, 500 pg/mL final; Potency, µM (highest dose often 46.1 µM), for the others: top-dose activity, negative = inhibition, actives largely listed as inhibitors; 410,000 compounds, 1.2% hits; AID 588855; further: potency means the concentration at half of the fitted maximal effect; on the % scale 0 is the no-effect control and ±100 the full control effect; nearly all actives have a fitted effect of over 65% in size
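HEPG2 CAGA-GFP cells (1000/well, DMEM with 1% FBS) were pre-incubated 2 h at 37 degrees C, given compound by pin tool, then stimulated with TGF-beta at 500 pg/mL final for 18 h before per-cell GFP fluorescence imaging.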
HepG2 tox – counter-screen for TGF-b inhibitors: cytotoxicity in HepG2 cells. HepG2 CAGA-GFP viability, ATP luminescence, 18 h. Potency, µM (top dose mostly 46.1 µM), inactives show top-dose activity change, negative = cytotoxicity, actives largely listed as cytotoxic. 410,000 compounds, 0.76% hits; further: potency means the concentration at half of the fitted maximal effect
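HepG2 CAGA-GFP cells (1000/well, DMEM with 1% FBS) received compound, then TGF-beta at 500 pg/mL final, and were incubated 18 hours at 37 degrees C. Viability was read by CellTiter-Glo luminescence. Media-only wells were set as complete cell-killing and DMSO as no toxicity.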
TDP1 cell noCPT – qHTS for Inhibitors of human tyrosyl-DNA phosphodiesterase 1 (TDP1): qHTS in cells in absence of CPT; Potency, µM (highest dose often 46.2 µM), for inactives: at the top dose activity change, negative = growth inhibition, most hits filed as inhibitors; DT40 Tdp1-/- hTDP1 cells, no CPT, ATP luminescence, 48 h; 420,000 compounds, 15% hits; further: potency means the concentration at half of the fitted maximal effect; on the % scale 0 is the no-effect control and ±100 the full control effect; nearly all actives have a fitted effect of over 55% in size
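Luminescent ATP content (CellTiter-Glo) served as the growth readout. Knockout chicken DT40 cells expressing human TDP1 were exposed to compounds without camptothecin for a minimum 48 hr at 37 °C.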
TDP1 inh – TDP1 (human) enzyme inhibition; Q9NUW8; recombinant TDP1, AlphaScreen DNA substrate cleavage; Potency, µM (titrated, usually from 130 µM), for the others: at the top dose activity change, negative = inhibition, actives largely listed as inhibitors; 350,000 compounds, 0.28% hits; further: potency means the concentration at half of the fitted maximal effect; on the % scale 0 is the no-effect control and ±100 the full control effect; nearly all actives have a fitted effect of over 40% in size
Target sequence (Q9NUW8 whole entry, looked up): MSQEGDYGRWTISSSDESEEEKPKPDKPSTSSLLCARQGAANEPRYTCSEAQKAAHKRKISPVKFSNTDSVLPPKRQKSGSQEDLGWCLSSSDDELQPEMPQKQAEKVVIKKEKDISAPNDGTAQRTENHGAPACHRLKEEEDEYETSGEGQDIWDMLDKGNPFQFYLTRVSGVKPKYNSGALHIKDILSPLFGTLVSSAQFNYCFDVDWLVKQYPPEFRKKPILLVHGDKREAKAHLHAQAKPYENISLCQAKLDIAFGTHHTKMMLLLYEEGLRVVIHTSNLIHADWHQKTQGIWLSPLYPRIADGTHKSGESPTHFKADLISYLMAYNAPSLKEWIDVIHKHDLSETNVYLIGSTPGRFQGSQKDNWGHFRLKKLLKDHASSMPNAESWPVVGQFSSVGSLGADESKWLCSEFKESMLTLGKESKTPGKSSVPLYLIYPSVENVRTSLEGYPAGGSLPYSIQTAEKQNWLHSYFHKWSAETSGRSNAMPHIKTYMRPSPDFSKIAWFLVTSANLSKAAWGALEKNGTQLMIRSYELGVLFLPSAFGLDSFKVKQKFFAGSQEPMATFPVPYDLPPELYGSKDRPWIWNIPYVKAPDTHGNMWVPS
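Signal: AlphaScreen proximity between streptavidin donor and anti-FITC acceptor beads on intact substrate. Reaction: Tdp1 1 nM, substrate 15 nM final, 5 min RT after 15 min compound preincubation.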
DT40 TDP1 CPT – DT40-hTDP1 cell growth loss with CPT; 420,000 compounds, 12% hits; chicken DT40 Tdp1-/-;hTDP1 cells + 20 nM CPT, ATP luminescence, 48 h; Potency, µM (top dose mostly 46.2 µM), for inactives: at the highest dose activity change, negative = growth inhibition, hits mostly inhibitors; further: potency means the concentration at half of the fitted maximal effect; on the % scale 0 is the no-effect control and ±100 the full control effect; nearly all actives have a fitted effect of over 55% in size
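Cell growth measured by CellTiter-Glo luminescence after a minimum 48 h, 37 C compound exposure with 20 nM CPT in Tdp1-knockout DT40 cells stably expressing hTDP1, seeded 400/well; qHTS titration format.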
IL1B secr inh – inhibitors of inflammasome signaling (IL-1 beta secretion). activity change, % at 57.5 µM. THP-1 LPS/ATP IL-1B secretion, AlphaLISA, 16 h; active compounds read low. 360,000 compounds, 4.7% hits. AID 743279; in the data active means activity change below about -50%; inconclusive means mostly about -30% to -49%; further: on the % scale 0 is the no-effect control and ±100 the full control effect
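Secreted IL-1B measured by AlphaLISA bead assay after 16 h compound exposure of THP-1 cells; compounds (final up to 57.5 uM) added 1 h before LPS (250 ng/mL) and ATP (1.25 mM) stimulation; lower signal means less secretion.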
* = called active by the depositor; [ ] = remark or other dose. Unless noted, the call rests on the fitted dose curve; in most records, active means well fitted curve in the direction sought with a large enough effect; inconclusive means small, poorly fitted or top-dose-only effect, or another doubt; inactive means no such curve, though single readings can be large; an effect the other way counts as inactive or inconclusive.

What do the screens show for `Cc1ccc(C)c(NC(=O)CN(Cc2ccccc2)S(=O)(=O)c2ccc3nc(C)sc3c2)c1`?
TGFb inhibitor: -33%; HepG2 tox: -20%; TDP1 cell noCPT: inconclusive; TDP1 inh: 5%; DT40 TDP1 CPT: inconclusive

How did CC(=O)O[C@@H]1CC2CCC1(C)C2(C)C (some centres not stated) do in these assays?
TDP1 cell noCPT: -4%; DT40 TDP1 CPT: 0%

How did CC(=O)c1cccc(-c2ccnc3c2CC(C(=O)Nc2ccc(F)c(Cl)c2)O3)c1 (configuration not stated) do in these assays?
TGFb inhibitor: inconclusive; HepG2 tox: 3%; TDP1 cell noCPT: 21µM*; DT40 TDP1 CPT: 18µM*; IL1B secr inh: -25

What do the screens show for `Cc1cc2nc(SCC(=O)Nc3nonc3C)c3c(c2cc1C)CCCC3`?
TGFb inhibitor: -33%; HepG2 tox: -1%; TDP1 cell noCPT: -14%; TDP1 inh: -7%; DT40 TDP1 CPT: -11%; IL1B secr inh: 19

Results for CCN(CC(=O)Nc1ccccc1SC)Cc1nc2ccccc2c(=O)[nH]1 ?
TGFb inhibitor: -26%; HepG2 tox: -21%; TDP1 cell noCPT: 2.1µM*; TDP1 inh: 4%; DT40 TDP1 CPT: 0.65µM*; IL1B secr inh: 66

How did Cc1cc(NS(=O)(=O)c2ccc(NC(=O)/C=C/c3ccccc3)cc2)nc(C)n1 do in these assays?
TGFb inhibitor: -12%; HepG2 tox: 6%; TDP1 cell noCPT: 0%; TDP1 inh: 2%; DT40 TDP1 CPT: 11%; IL1B secr inh: 35

Results for Cc1cc(C)c2cc(C#N)c(NCCCNC(=O)c3cccnc3)nc2c1 ?
TGFb inhibitor: 2%; HepG2 tox: -2%; TDP1 cell noCPT: inconclusive; DT40 TDP1 CPT: inconclusive; IL1B secr inh: inconclusive

Results for CCN(CC)S(=O)(=O)c1ccc(N2CCOCC2)c(NC(=O)c2cc(-c3ccccn3)nc3ccccc23)c1 ?
TGFb inhibitor: -3%; HepG2 tox: 13%; TDP1 cell noCPT: 9.2µM*; TDP1 inh: 5%; DT40 TDP1 CPT: 13µM*; IL1B secr inh: -29

Results for COc1cc(/C=C(/C#N)c2nc(-c3cc4ccccc4oc3=O)cs2)ccc1O ?
TGFb inhibitor: 28%; HepG2 tox: -20%; TDP1 cell noCPT: 2.9µM*; TDP1 inh: 0%[12.3 µM]; DT40 TDP1 CPT: -2%

Results for O=C(CCCCCN1C(=O)c2cccc3cccc(c23)C1=O)NCCO ?
TGFb inhibitor: 24%; HepG2 tox: 0%; TDP1 cell noCPT: inconclusive; TDP1 inh: 0%; DT40 TDP1 CPT: inconclusive; IL1B secr inh: inconclusive

What do the screens show for `O=C(NCc1cccnc1)c1ccc([N+](=O)[O-])o1`?
TGFb inhibitor: inconclusive; HepG2 tox: -56%; TDP1 cell noCPT: inconclusive; TDP1 inh: 3%; DT40 TDP1 CPT: inconclusive; IL1B secr inh: -67*

What do the screens show for `O=C(Cc1ccccc1)NNC(=O)C1CC=CCC1` (configuration not stated)?
TGFb inhibitor: -3%; HepG2 tox: -13%; TDP1 cell noCPT: -3%; TDP1 inh: 12%; DT40 TDP1 CPT: -7%; IL1B secr inh: 11

How did COC(=O)CSC1=NS(=O)(=O)c2ccccc21 do in these assays?
TGFb inhibitor: 19%; HepG2 tox: 12%; TDP1 cell noCPT: 2.3µM*; TDP1 inh: -1%; DT40 TDP1 CPT: 1.5µM*; IL1B secr inh: inconclusive

What do the screens show for `COc1ccccc1NC(=O)c1cc2c(CO)cnc(C)c2oc1=Nc1ccccc1`?
TGFb inhibitor: -1%; HepG2 tox: -4%; TDP1 cell noCPT: 8.2µM*; DT40 TDP1 CPT: inconclusive; IL1B secr inh: 48

Results for COc1cccc(NC(=O)COC(=O)CCn2c(C)csc2=O)c1 ?
TGFb inhibitor: -3%; HepG2 tox: 9%; TDP1 cell noCPT: 0%; TDP1 inh: 8%; DT40 TDP1 CPT: 13%; IL1B secr inh: 11

Results for CCc1ccc(NC(=O)C(C)OC(=O)CC(NC(C)=O)c2ccccc2)cc1 (configuration not stated) ?
TGFb inhibitor: 24%; HepG2 tox: -15%; TDP1 cell noCPT: inconclusive; TDP1 inh: 7%; DT40 TDP1 CPT: 5%; IL1B secr inh: -23

What do the screens show for `O=C(c1ccc([N+](=O)[O-])o1)N1CCN(c2nc3ccc(F)cc3s2)CC1`?
TGFb inhibitor: 1%; HepG2 tox: 6%; TDP1 cell noCPT: 23µM*; TDP1 inh: -5%; DT40 TDP1 CPT: 21µM*; IL1B secr inh: -16

How did COc1ccc(C(=O)CSC2=C(C#N)C3(CCCCC3)C(C#N)=C(N)N2)cc1 do in these assays?
TGFb inhibitor: -13%; HepG2 tox: -13%; TDP1 cell noCPT: 16µM*; TDP1 inh: 7%; DT40 TDP1 CPT: inconclusive; IL1B secr inh: -12

Results for CCCN1Cc2cccc(C(N)=O)c2C1=O ?
TGFb inhibitor: 5%; HepG2 tox: 4%; TDP1 cell noCPT: inconclusive; TDP1 inh: 6%; DT40 TDP1 CPT: 8.2µM*; IL1B secr inh: 41

What do the screens show for `CCCNC(=O)c1[nH]c(C)c(C(=O)OCC)c1C`?
TDP1 inh: -3%

What do the screens show for `COc1ccc(CNC[C@H]2O[C@@H](n3ccc(=O)[nH]c3=O)[C@H](O)[C@@H]2O)cc1OC`?
TGFb inhibitor: -10%; HepG2 tox: -21%; TDP1 cell noCPT: -62%; DT40 TDP1 CPT: -14%; IL1B secr inh: -22

How did CCNC(=S)N1CCC(C(=O)c2ccc(Cl)cc2)CC1 do in these assays?
TGFb inhibitor: 2%; HepG2 tox: 4%; TDP1 cell noCPT: inconclusive; DT40 TDP1 CPT: inconclusive; IL1B secr inh: 0

What do the screens show for `CN(C)c1ccc(/C=C/N2C=CCc3c2ccc2ccccc32)cc1`?
TGFb inhibitor: 7.1µM*; HepG2 tox: -85%; TDP1 cell noCPT: 0.089µM*; DT40 TDP1 CPT: 0.079µM*

How did COc1ccccc1NS(=O)(=O)c1ccc(Cl)c(NC(=S)NC(=O)C2CCCC2)c1 do in these assays?
TGFb inhibitor: inconclusive; HepG2 tox: -1%; TDP1 cell noCPT: 29µM*; TDP1 inh: 0%; DT40 TDP1 CPT: 23µM*; IL1B secr inh: -6

How did CC(=O)Nc1ccc(NC(=O)C(C)OC(=O)/C=C/c2cn(-c3ccccc3)nc2-c2cccnc2)cc1 (configuration not stated) do in these assays?
TGFb inhibitor: -5%; HepG2 tox: -7%; TDP1 cell noCPT: 21µM*; TDP1 inh: 0%; DT40 TDP1 CPT: inconclusive; IL1B secr inh: inconclusive

Source: PubChem BioAssay
